Assay results: paper PMC12820563, “FoxP3 forms a head-to-head dimer in vivo and stabilizes its multimerization on adjacent microsatellites”
Whole data set: some 16,000 sequences, median “rpm ratio (pull-down/input)” near 0.5, cut for the highest 2% near 5.5. For the sample, the highest values were picked, then their nearest neighbours and some sequences at random.

target: T1, MBP-FoxP3dN (Mus musculus, UniProt Q99JB6 188-423); assay: PD-seq (MBP pull-down with sequencing); 20 mM Tris-HCl pH 7.5, 100 mM NaCl, 1.5 mM MgCl2, 0.4 uM protein, 0.1 uM dsDNA library, 30 min, room temperature, amylose pull-down; high values mean tight binding; details: protein: recombinant; tags: His6-MBP; chain copies: 2; dsDNA, one strand shown
T1 sequence: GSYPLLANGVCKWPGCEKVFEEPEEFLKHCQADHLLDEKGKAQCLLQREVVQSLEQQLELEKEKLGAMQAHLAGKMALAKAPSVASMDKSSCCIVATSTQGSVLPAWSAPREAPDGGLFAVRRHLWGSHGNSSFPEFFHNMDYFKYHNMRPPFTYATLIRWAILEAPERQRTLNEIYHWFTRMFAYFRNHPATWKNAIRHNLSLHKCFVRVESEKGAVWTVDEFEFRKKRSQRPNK
Method in brief: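 Amylose resin was used to capture complexes formed during 30 min at room temperature in Tris pH 7.5 buffer with NaCl and MgCl2 between 0.4 µM His6-MBP-tagged mouse FoxP3 or FoxP1 fragment lacking the N-terminus, expressed in E. coli, and 0.1 µM Klenow-filled double-stranded degenerate DNA library. After three washes, the DNA was released with proteinase K, barcoded by PCR and sequenced on Illumina. Binding is pooled-replicate reads-per-million enrichment, pull-down over input.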

Sequence	binding signal
GATGATTGTTCTCCCAGCTGATGAATTGCATTCCTCGAGTAAACAAATTTTCCTAATCTTTCTGTTCAAGCGCCATCTAC	3.39 RPM ratio (pull-down/input)
GATGATTGTTCTCCCAGCTGATGAATTTGTTTACTCGAGTAAACAAATTTTCCTAATCTTTCTGTTCAAGCGCCATCTAC	6.49 RPM ratio (pull-down/input)
GATGATTGTTCTCCCAGCTGATGAATTTATTGAATCGAGTAAACAAATTTTCCTAATCTTTCTGTTCAAGCGCCATCTAC	0.822 RPM ratio (pull-down/input)
GATGATTGTTCTCCCAGCTGATGAATTTTCTCGCTCGAGTAAACAAATTTTCCTAATCTTTCTGTTCAAGCGCCATCTAC	0.241 RPM ratio (pull-down/input)
GATGATTGTTCTCCCAGCTGATGAATTATTTTACTCGAGTAAACAAATTTTCCTAATCTTTCTGTTCAAGCGCCATCTAC	0.529 RPM ratio (pull-down/input)
GATGATTGTTCTCCCAGCTGATGAATTCAGATGTTCGAGTAAACAAATTTTCCTAATCTTTCTGTTCAAGCGCCATCTAC	1.06 RPM ratio (pull-down/input)
GATGATTGTTCTCCCAGCTGATGAATTATTTGTCTCGAGTAAACAAATTTTCCTAATCTTTCTGTTCAAGCGCCATCTAC	2.46 RPM ratio (pull-down/input)
GATGATTGTTCTCCCAGCTGATGAATTTAGCATTTCGAGTAAACAAATTTTCCTAATCTTTCTGTTCAAGCGCCATCTAC	6.35 RPM ratio (pull-down/input)
GATGATTGTTCTCCCAGCTGATGAATTCTTAAACTCGAGTAAACAAATTTTCCTAATCTTTCTGTTCAAGCGCCATCTAC	0.267 RPM ratio (pull-down/input)
GATGATTGTTCTCCCAGCTGATGAATTTGTTGAGTCGAGTAAACAAATTTTCCTAATCTTTCTGTTCAAGCGCCATCTAC	5.53 RPM ratio (pull-down/input)
GATGATTGTTCTCCCAGCTGATGAATTCTTGACCTCGAGTAAACAAATTTTCCTAATCTTTCTGTTCAAGCGCCATCTAC	0.216 RPM ratio (pull-down/input)
GATGATTGTTCTCCCAGCTGATGAATTCCAAATCTCGAGTAAACAAATTTTCCTAATCTTTCTGTTCAAGCGCCATCTAC	0.26 RPM ratio (pull-down/input)
GATGATTGTTCTCCCAGCTGATGAATTTAGCCATTCGAGTAAACAAATTTTCCTAATCTTTCTGTTCAAGCGCCATCTAC	4.73 RPM ratio (pull-down/input)
GATGATTGTTCTCCCAGCTGATGAATTTGTTGCATCGAGTAAACAAATTTTCCTAATCTTTCTGTTCAAGCGCCATCTAC	7.07 RPM ratio (pull-down/input)
GATGATTGTTCTCCCAGCTGATGAATTGATCAAGTCGAGTAAACAAATTTTCCTAATCTTTCTGTTCAAGCGCCATCTAC	0.245 RPM ratio (pull-down/input)
GATGATTGTTCTCCCAGCTGATGAATTTGCAATTTCGAGTAAACAAATTTTCCTAATCTTTCTGTTCAAGCGCCATCTAC	2.77 RPM ratio (pull-down/input)
GATGATTGTTCTCCCAGCTGATGAATTAAATTTCTCGAGTAAACAAATTTTCCTAATCTTTCTGTTCAAGCGCCATCTAC	0.664 RPM ratio (pull-down/input)
GATGATTGTTCTCCCAGCTGATGAATTGGTTTGGTCGAGTAAACAAATTTTCCTAATCTTTCTGTTCAAGCGCCATCTAC	3.6 RPM ratio (pull-down/input)
GATGATTGTTCTCCCAGCTGATGAATTTGTTGTCTCGAGTAAACAAATTTTCCTAATCTTTCTGTTCAAGCGCCATCTAC	7.77 RPM ratio (pull-down/input)
GATGATTGTTCTCCCAGCTGATGAATTCCCCCACTCGAGTAAACAAATTTTCCTAATCTTTCTGTTCAAGCGCCATCTAC	0.253 RPM ratio (pull-down/input)

Sequence	binding signal
GATGATTGTTCTCCCAGCTGATGAATTTAGCCTCTCGAGTAAACAAATTTTCCTAATCTTTCTGTTCAAGCGCCATCTAC	5.79 RPM ratio (pull-down/input)
GATGATTGTTCTCCCAGCTGATGAATTGATGTGTTCGAGTAAACAAATTTTCCTAATCTTTCTGTTCAAGCGCCATCTAC	1.66 RPM ratio (pull-down/input)
GATGATTGTTCTCCCAGCTGATGAATTGAGCATCTCGAGTAAACAAATTTTCCTAATCTTTCTGTTCAAGCGCCATCTAC	6.26 RPM ratio (pull-down/input)
GATGATTGTTCTCCCAGCTGATGAATTGATTTATTCGAGTAAACAAATTTTCCTAATCTTTCTGTTCAAGCGCCATCTAC	2.58 RPM ratio (pull-down/input)
GATGATTGTTCTCCCAGCTGATGAATTGAGTTAATCGAGTAAACAAATTTTCCTAATCTTTCTGTTCAAGCGCCATCTAC	0.369 RPM ratio (pull-down/input)
GATGATTGTTCTCCCAGCTGATGAATTCCGAACTTCGAGTAAACAAATTTTCCTAATCTTTCTGTTCAAGCGCCATCTAC	0.253 RPM ratio (pull-down/input)
GATGATTGTTCTCCCAGCTGATGAATTATCAGAGTCGAGTAAACAAATTTTCCTAATCTTTCTGTTCAAGCGCCATCTAC	0.249 RPM ratio (pull-down/input)
GATGATTGTTCTCCCAGCTGATGAATTGCCACTCTCGAGTAAACAAATTTTCCTAATCTTTCTGTTCAAGCGCCATCTAC	1.37 RPM ratio (pull-down/input)
GATGATTGTTCTCCCAGCTGATGAATTAGTTTCTTCGAGTAAACAAATTTTCCTAATCTTTCTGTTCAAGCGCCATCTAC	2.72 RPM ratio (pull-down/input)
GATGATTGTTCTCCCAGCTGATGAATTTTTGTTGTCGAGTAAACAAATTTTCCTAATCTTTCTGTTCAAGCGCCATCTAC	3.24 RPM ratio (pull-down/input)
GATGATTGTTCTCCCAGCTGATGAATTATATTTGTCGAGTAAACAAATTTTCCTAATCTTTCTGTTCAAGCGCCATCTAC	5.66 RPM ratio (pull-down/input)
GATGATTGTTCTCCCAGCTGATGAATTATGTTCTTCGAGTAAACAAATTTTCCTAATCTTTCTGTTCAAGCGCCATCTAC	1.3 RPM ratio (pull-down/input)
GATGATTGTTCTCCCAGCTGATGAATTGTTGTTGTCGAGTAAACAAATTTTCCTAATCTTTCTGTTCAAGCGCCATCTAC	7.65 RPM ratio (pull-down/input)
GATGATTGTTCTCCCAGCTGATGAATTATTCCTATCGAGTAAACAAATTTTCCTAATCTTTCTGTTCAAGCGCCATCTAC	0.365 RPM ratio (pull-down/input)
GATGATTGTTCTCCCAGCTGATGAATTGTGCGTGTCGAGTAAACAAATTTTCCTAATCTTTCTGTTCAAGCGCCATCTAC	6.18 RPM ratio (pull-down/input)
GATGATTGTTCTCCCAGCTGATGAATTTTTTACTTCGAGTAAACAAATTTTCCTAATCTTTCTGTTCAAGCGCCATCTAC	0.261 RPM ratio (pull-down/input)
GATGATTGTTCTCCCAGCTGATGAATTTTGCTGTTCGAGTAAACAAATTTTCCTAATCTTTCTGTTCAAGCGCCATCTAC	5.2 RPM ratio (pull-down/input)
GATGATTGTTCTCCCAGCTGATGAATTTATTCTGTCGAGTAAACAAATTTTCCTAATCTTTCTGTTCAAGCGCCATCTAC	0.533 RPM ratio (pull-down/input)
GATGATTGTTCTCCCAGCTGATGAATTCCAGCTGTCGAGTAAACAAATTTTCCTAATCTTTCTGTTCAAGCGCCATCTAC	0.355 RPM ratio (pull-down/input)
GATGATTGTTCTCCCAGCTGATGAATTGTCTTGCTCGAGTAAACAAATTTTCCTAATCTTTCTGTTCAAGCGCCATCTAC	0.461 RPM ratio (pull-down/input)
